From PubChem BioAssay AID1963315 (National Center for Advancing Translational Sciences (NCATS), 2024) come the findings set out here.

Inconclusive results are not listed. Entries that show only a call come without a potency. Activity calls are given as the source filed them. Calls follow the shape of the full dose curve.

Chain of Tyrosine-protein kinase ABL1 (Homo sapiens) (P00519 whole entry, looked up): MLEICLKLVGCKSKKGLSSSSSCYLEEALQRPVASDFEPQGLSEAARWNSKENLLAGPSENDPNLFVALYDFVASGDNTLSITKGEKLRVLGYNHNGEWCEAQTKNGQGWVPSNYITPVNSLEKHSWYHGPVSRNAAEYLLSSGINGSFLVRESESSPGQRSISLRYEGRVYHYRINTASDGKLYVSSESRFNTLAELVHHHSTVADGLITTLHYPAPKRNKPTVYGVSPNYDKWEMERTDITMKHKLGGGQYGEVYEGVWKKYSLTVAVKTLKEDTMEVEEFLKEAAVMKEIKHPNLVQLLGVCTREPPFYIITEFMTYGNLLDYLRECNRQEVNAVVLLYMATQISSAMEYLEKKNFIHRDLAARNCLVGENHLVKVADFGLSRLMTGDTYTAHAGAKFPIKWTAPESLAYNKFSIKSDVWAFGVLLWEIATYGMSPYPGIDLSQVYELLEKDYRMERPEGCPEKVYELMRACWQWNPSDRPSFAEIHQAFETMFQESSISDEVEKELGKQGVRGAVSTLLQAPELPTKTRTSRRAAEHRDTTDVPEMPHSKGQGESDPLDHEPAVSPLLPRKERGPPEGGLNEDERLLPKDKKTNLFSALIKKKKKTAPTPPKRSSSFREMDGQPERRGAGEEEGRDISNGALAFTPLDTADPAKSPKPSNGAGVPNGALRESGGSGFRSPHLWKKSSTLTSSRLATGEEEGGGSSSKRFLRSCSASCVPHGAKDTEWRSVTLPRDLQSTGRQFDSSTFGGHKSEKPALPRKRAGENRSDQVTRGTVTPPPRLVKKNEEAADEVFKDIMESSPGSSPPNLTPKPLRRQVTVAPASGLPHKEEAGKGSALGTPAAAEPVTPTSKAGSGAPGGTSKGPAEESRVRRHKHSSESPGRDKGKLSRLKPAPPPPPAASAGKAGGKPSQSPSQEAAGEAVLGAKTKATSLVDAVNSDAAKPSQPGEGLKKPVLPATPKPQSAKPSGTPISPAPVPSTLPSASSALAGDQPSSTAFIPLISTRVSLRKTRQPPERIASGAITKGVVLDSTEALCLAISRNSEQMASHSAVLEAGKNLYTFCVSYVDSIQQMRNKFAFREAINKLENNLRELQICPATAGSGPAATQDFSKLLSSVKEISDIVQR

This test deals with Tyrosine-protein kinase ABL1 (Homo sapiens) (UniProt P00519). In words: ABL1 kinase (ABL1-N-HiBiT) SDR gain of signal screen. Conditions: Purified ABL1-N-HiBiT enzyme, Nano-Glo HiBiT luminescence, 30 min compound incubation; series mostly up to 32.9 µM. An outline of the steps:
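Gain-of-signal luminescence after Nano-Glo HiBiT detection (10 min, room temperature) measures compound binding to 10 nM ABL1-N-HiBiT, which had been incubated 30 min with compound at room temperature, light-protected, without ATP.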
In general terms: With HiBiT, luminescence reflects the tagged protein that the partner subunit can reach.
Consider `COc1cc(N2CCC(N3CCN(C)CC3)CC2)ccc1Nc1ncc(Cl)c(Nc2ccccc2P(C)(C)=O)n1`, for which the Potency is 605 nM (active). To `S=C(NCc1ccc2c(c1)OCO2)N1CCN(c2ncnc3c2oc2ccccc23)CC1` belongs “inactive”; to `CCN1/C(=C\C(C)=O)Sc2ccc(OC)cc21`, “inactive”; to `COc1cc2nccc(Oc3ccc(NC(=O)Nc4ccc(F)cc4F)c(F)c3)c2cc1OC`, 641 nM (active).

In the case of `CN1CCN(Cc2ccc(-c3cnc4[nH]cc(-c5ccc6[nH]ccc6c5)c4c3)cc2)CC1`, the Potency is 331 nM (active). The figure for `Cn1cc(-c2cc3c(N4CCN(c5ncc([C@@](C)(N)c6ccc(F)cc6)cn5)CC4)ncnn3c2)cn1` is 2480 nM (active). Take `c1cc(-c2cc(C3CCNCC3)[nH]n2)ccn1`: the Potency entry is “inactive”.

Turning to `NC1(C(=O)N[C@@H](CCO)c2ccc(Cl)cc2)CCN(c2ncnc3[nH]ccc23)CC1`, the Potency result was “inactive”. On to `Cc1cc(Nc2ncc3cc(-c4c(Cl)cccc4Cl)c(=O)n(C)c3n2)ccc1F`, for which the Potency is 4.94 nM (active). To `O=C(Nc1cc(C(F)(F)F)ccc1N1CCCCC1)c1ccncc1` belongs “inactive”. In the case of `O=S(=O)(/N=C/c1c(O)ccc2ccccc12)c1cccs1`, the Potency entry is “inactive”. Turning to `O=c1c(O)c(-c2ccc(O)c(O)c2)oc2cc(O)cc(O)c12`, the Potency was 8310 nM (active). Regarding `CO[C@H]1/C=C/O[C@@]2(C)Oc3c(C)c(O)c4c(O)c(c(/C=N\N5CCN(C6CCCC6)CC5)c(O)c4c3C2=O)NC(=O)/C(C)=C\C=C\[C@H](C)[C@H](O)[C@@H](C)[C@@H](O)[C@@H](C)[C@H](OC(C)=O)[C@@H]1C`, the Potency entry is “inactive”. Take `Cc1nc(NC(=O)N2CCC[C@H]2C(N)=O)sc1-c1ccnc(C(C)(C)C(F)(F)F)c1`: the Potency is 2090 nM (active). `Cc1ccc(NC(=O)N2CCN(c3nc(N)nc4sc(-c5cccnc5)nc34)CC2)cc1`: the Potency entry is “inactive”.

Consider `Cc1cc(Nc2ncc3c(n2)N(C)C(=O)N(c2cc(NC(=O)c4cccc(C(F)(F)F)c4)ccc2C)C3)n(C)n1`, for which the Potency is 31.2 nM (active).

Regarding `CC1(C)OCCn2c1nc1c(N3CCOCC3)nc(-c3cnc(N)nc3)nc12`, the Potency was 6230 nM (active). The entry for `COc1ccc(-n2c(C)c([N+](=O)[O-])c3ccc(O)cc32)cc1` is “inactive”; for `Cc1[nH]nc2ncc(C(=O)N3CCC[C@H]3c3ccc(Cl)cc3)cc12` it is “inactive”; for `Cc1cc(F)ccc1-c1nc(NCCN=C(N)NC#N)nc2c1ccc(=O)n2-c1c(F)cccc1F` it is “inactive”.

Take `Cc1c(Cl)cccc1S(=O)(=O)Nc1nc(NCCc2ccccc2)nc2c1CN(Cc1ccccc1)CC2`: the Potency result was “inactive”.
